D3 ag: D3 dopamine receptor (human) agonism | P35462 | D3R DiscoveRx beta-arrestin cells, luminescence, 90 min | max activation, % | 0.58% of 410,000 active | AID 652048; in the data active means max activation above about 30%; further: 0% is about no effect
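Agonist mode: compounds and dopamine controls were applied to plated cells for 90 min at 37 degrees C after an overnight attachment at 1500 cells/well. Luminescent read-out followed 30 - 60 minutes at room temperature with DiscoveRx detection reagent.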
D1 agonist: human D1 receptor agonism; 1% of 360,000 active; P21728; HEK293 T-REx D1 cells, calcium flux, agonist mode; activation, % at 2 µM; in the data active means activation above about 30%; further: 0% is about no effect
Target sequence (P21728 whole entry, looked up): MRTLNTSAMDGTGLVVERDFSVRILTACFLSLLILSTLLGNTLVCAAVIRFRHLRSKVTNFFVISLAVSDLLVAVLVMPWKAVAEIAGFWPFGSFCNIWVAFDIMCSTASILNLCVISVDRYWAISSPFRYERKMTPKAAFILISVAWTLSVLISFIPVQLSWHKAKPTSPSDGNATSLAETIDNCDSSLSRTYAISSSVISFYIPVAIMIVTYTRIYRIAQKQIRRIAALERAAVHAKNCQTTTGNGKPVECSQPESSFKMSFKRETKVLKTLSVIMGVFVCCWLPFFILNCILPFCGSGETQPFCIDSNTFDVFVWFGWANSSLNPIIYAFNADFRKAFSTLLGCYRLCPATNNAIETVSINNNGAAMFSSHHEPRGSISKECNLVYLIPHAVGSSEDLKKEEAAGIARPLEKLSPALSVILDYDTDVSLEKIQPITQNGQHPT
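Agonism was scored from calcium flux recorded over 180 s (1 read/s) after pintool compound addition, following a 10-cycle baseline. Cells were inducible force-coupled HEK293 TREx D1, plated overnight at 30 C and loaded with no-wash calcium dye.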
D1 PAM: potentiators of human D1 dopamine receptor | potentiation, % at 10 µM | 0.036% of 360,000 active | P21728 | AID 504651 | HEK293 TREx D1 cells, calcium flux, dopamine EC20 potentiation; in the data active means potentiation above about 30%; further: 0% is about no effect
BCR signal inh: blocks chronic active B-cell receptor signaling; ABC-DLBCL IkBa-CBG/CBR reporter, luminescence ratio, 4 h; Potency, µM (titrated, usually from 46.1 µM), without a hit: at the highest dose activity change, negative = inhibition, hits mostly inhibitors; 0.05% of 340,000 active; AID 493014; active means well fitted inhibition curve with a large enough effect in the signal ratio, with a control signal flat, not every such curve was filed as active; inconclusive means small, poorly fitted or top-dose-only effect, or effect the other way, or a change in a side signal; the % refers to the signal ratio;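 further: potency means the concentration at half of the fitted maximal effect; plate controls were basal doxycycline-induced cells for no effect and cells given 10 µM MG132 for full effect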
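Doxycycline induced both beetle luciferases in TMD8 lymphoma cells; IKK-driven degradation limits the IkappaBalpha-fused green signal, while red luminescence normalises for cell number and nonspecific effects. Compounds tested up to 46 uM, 4 hrs.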
D1 antag: antagonists of human D1 dopamine receptor. P21728. HEK293 TREx D1 cells, calcium flux, dopamine EC80; hits give low values. activity change, negative = inhibition, % at 10 µM. 3.2% of 360,000 active. AID 504652; in the data active means activity change below about -30%; further: on the % scale 0 is the no-effect control and ±100 the full control effect
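Cells carrying a force-coupled, tetracycline-inducible human D1 receptor report calcium flux. Each well gets a 10 s baseline, compound with 180 s monitoring, then an EC80 dopamine stimulus with a second 180 s kinetic read.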
DRD3 antagonist: blocks the human D3 dopamine receptor; D3R cells, DiscoveRx beta-arrestin luminescence, antagonist mode; hits give low values; max response, negative = inhibition, %; 2.5% of 360,000 active; in the data active means max response below about -50%; inconclusive means no clear call, values can overlap the other calls; further: on the % scale 0 is the no-effect control and ±100 the full control effect
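Cells expressing the human receptor were seeded at 1500 cells/well, incubated overnight at 37 degrees C in 5% CO2, then exposed to library compounds with dopamine controls for 90 minutes at 37 degrees C before luminescent detection.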
* hit, by the source's call; ? = inconclusive; nt = no result given. Hits are enriched below; roughly 6% of the tested compounds scored in any of these assays.

SMILES | D3 ag | D1 agonist | D1 PAM | BCR signal inh | D1 antag | DRD3 antagonist
O=C1Nc2ccc([N+](=O)[O-])cc2OC1CCN1CCN(c2ccccc2)CC1 (stereo not given) | -24 | 0 | -2 | -4% | -3 | -51*
CNC(=S)NC1CC2CCCC(C1)N2Cc1ccc(C)cc1 (stereo not given) | -9 | 2 | -3 | -1% | 3 | -116*
C=CCOc1nc2c(c(=O)n(C)c(=O)n2C)n1Cc1ccccc1Cl | 36* | -2 | -1 | 0% | -3 | 15
CC(=O)N1CCc2cc(Br)cc(S(=O)(=O)CCC(=O)N3CCN(c4ccc(F)cc4)CC3)c21 | 8 | -1 | -1 | nt | -8 | nt
CC1CCc2c(sc3nnn(Cc4ccccc4Cl)c(=O)c23)C1 (stereo not given) | -3 | 2 | 1 | nt | 5 | nt
Cc1c(C(=O)Nc2ccncc2)sc2nc(-c3ccccc3)cn12 | 3 | 17 | -8 | 4% | -34* | 13
CCOc1ccccc1NC(=O)CN1C(=O)C2(SCC(=O)N2c2ccc(C)cc2)c2ccccc21 (stereo not given) | -4 | 0 | -5 | nt | -11 | nt
Cc1ccc(OC(=O)c2snnc2C)cc1C | 2 | 2 | 1 | nt | -10 | nt
O=C(O)CCc1ccc(-c2ccccc2)n1CC(=O)Nc1cccc(C(F)(F)F)c1 | -1 | 1 | -9 | 12% | -65* | 13
Cc1onc(-c2ccccc2)c1C(=O)Nc1nc(-c2cc(F)ccc2F)cs1 | 4 | 2 | -7 | 1% | -5 | 21
COc1cc(OC)c2c(-c3ccccc3)cc(=O)oc2c1C(CCN1CCN(c2ccccc2)CC1)c1ccc(N(C)C)cc1 (stereo not given) | -4 | 4 | -8 | 9% | -32* | -62*
CS(=O)(=O)c1ccc(C(=O)NCC2(N3CCOCC3)CCCCC2)cc1 | -10 | nt | nt | 4% | nt | 4
CC(C)(C)c1ccc(OCC(O)CN2CCc3ccccc3C2)cc1 (stereo not given) | -21 | nt | nt | nt | nt | -119*
CC(=O)Nc1ccc(NC(=O)c2cc([N+](=O)[O-])cc([N+](=O)[O-])c2)cc1 | 0 | 2 | -7 | -2% | -4 | 9
O=C1C2CCCN2C(=O)N1CCN1CCN(c2cccc(C(F)(F)F)c2)CC1 (stereo not given) | -18 | nt | nt | nt | nt | -17
CCCCOc1ccc(C(=O)Nc2ccc(N3CCN(C)CC3)cc2)cc1 | -9 | 11 | -16 | 12% | -73* | -30
CCCNC(=O)C1(C)CCCN(Cc2ccc(Cl)cc2)C1 (stereo not given) | 0 | nt | nt | nt | nt | -1
CCC(C)(C)NC(=O)CN(C(=O)c1snc(C(N)=O)c1N)c1ccc2nc(C)sc2c1 | 1 | 1 | -5 | -15% | -55* | 6
CCC1Oc2ccccc2N(CC(=O)NCCCN2CCN(c3ccc(OC)cc3)CC2)C1=O (stereo not given) | -13 | 6 | -6 | 0% | -90* | -14
CSc1nc(NCc2ccccc2)c2c3c(sc2n1)CN(C)CC3 | 0 | 13 | -18 | 11% | -18 | -76*
O=C(NCCCN1CCCC1=O)c1cccc(N2CCCC2=O)c1 | -5 | 2 | 1 | 4% | 0 | -1
Cc1ccc(Oc2ccc(OCC(=O)NC3CCS(=O)(=O)C3)cc2)cc1 (stereo not given) | -4 | 36* | nt | 1% | -48* | 3
Cc1ccc(S(=O)(=O)/N=C2\C(=O)c3ccccc3C([O-])=C2n2cc[n+](CCC(C)C)c2)cc1 | 12 | 1 | 1 | ? | 19 | -76*
CN(CC(=O)Nc1ccccc1Br)c1ncnc2sccc12 | 5 | 13 | -11 | ? | -35* | -6
COc1ccc(Nc2cc(C(=O)NCCCN(C)Cc3ccccc3)c3ccccc3n2)cc1OC | -22 | 6 | -2 | ? | -27 | nt
CC(C)c1ccc(Nc2nc3ccc(C(=O)c4ccccc4)cc3n3cnnc23)cc1 | -9 | 0 | 1 | nt | -6 | nt
C[C@H](NC(=O)/C=C/[C@H]1O[C@@H](n2ccc(=O)[nH]c2=O)[C@H](O)[C@@H]1O)C(=O)O | 3 | nt | nt | nt | nt | -13
C1=C(CCNc2nnnn2-c2ccccc2)CCCC1 | -8 | 3 | -1 | 0% | -8 | -61*
CCOc1c(Cl)cc(CNc2ccc(S(N)(=O)=O)cc2)cc1OC | 1 | 20 | -8 | -11% | -41* | 4
CSc1ccc(Cn2c(C)c(C(=O)NCc3cccc(Cl)c3)sc2=O)cc1 | -3 | nt | nt | nt | nt | 3
